Test results from PubChem BioAssay AID1159580 (chemical genetic matrix, 2015).
Several values for one entry are separate records, joined by “and”; a condition that tells them apart may be missing. Identical values can stand only once. The campaign covered roughly 5,500 compounds. About 2,000 (36%) were called active. Roughly 18% stayed inconclusive and do not appear here. Rule as the data show it: active = normalized growth mostly below about 0.91 (no sharp cut-off); inconclusive = no clear call, values can overlap the other calls; inactive = mostly above about 0.92. The list shows a part of the results.

Assay: chemical genetic growth profiling, strain panel (AID 1159580);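 also: tested at 20 µM; growth read once vehicle control cultures reached saturation at 30 °C; 1 = growth at the plate median or of vehicle wells; lower values mean less growth of the strain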
Conditions: S. cerevisiae deletion strains, growth OD

Measured: normalized growth

Fc1ccc([C@@H]2CCNC[C@H]2COc2ccc3c(c2)OCO3)cc1
inactive: locus YAL013W, strain DEP1, active compounds read low 1.02 | locus YAL021C, strain ccr4, active compounds read low 1 | locus YAL026C, strain drs2, active compounds read low 0.997 | locus YAL030W, strain snc1, active compounds read low 1.01 | locus YBL061C, strain skt5, active compounds read low 0.991 | locus YBR009C, strain hhf1, active compounds read low 1.01 | locus YBR021W, strain FUR4, active compounds read low 1.01 | locus YBR023C, strain chs3, active compounds read low 1 | locus YBR171W, strain sec66, active compounds read low 0.984 | locus YBR229C, strain ROT2, active compounds read low 1.01 | locus YBR231C, strain swc5, active compounds read low 0.992 | locus YBR279W, strain paf1, active compounds read low 1 | locus YCL011C, strain gbp2, active compounds read low 0.999 | locus YCL016C, strain dcc1, active compounds read low 0.99 | locus YCL029C, strain bik1, active compounds read low 1.02 | locus YCL061C, strain MRC1, active compounds read low 0.998 | locus YCL069W, strain vba3, active compounds read low 1 | locus YCR088W, strain abp1, active compounds read low 1 | locus YDL005C, strain med2, active compounds read low 1.01 | locus YDL035C, strain GPR1, active compounds read low 1.03 | locus YDL040C, strain nat1, active compounds read low 0.992 | locus YDL074C, strain BRE1, active compounds read low 1.01 | locus YDL101C, strain DUN1, active compounds read low 1.01 | locus YDL134C, strain PPH21, active compounds read low 1 | locus YDL185W, strain tfp1, active compounds read low 1.01 | locus YDL192W, strain arf1, active compounds read low 1.01 | locus YDR001C, strain nth1, active compounds read low 0.999 | locus YDR069C, strain doa4, active compounds read low 1.01 | locus YDR101C, strain arx1, active compounds read low 1 | locus YDR137W, strain rgp1, active compounds read low 1.09 | locus YDR150W, strain NUM1, active compounds read low 1 | locus YDR159W, strain sac3, active compounds read low 1.01 | locus YDR162C, strain NBP2, active compounds read low 1 | locus YDR195W, strain ref2 1.02 | locus YDR297W, strain sur2, active compounds read low 0.998 | locus YDR318W, strain mcm21, active compounds read low 1.02 | locus YDR334W, strain swr1, active compounds read low 1.01 | locus YDR335W, strain msn5, active compounds read low 1.01 | locus YDR388W, active compounds read low 1 | locus YDR392W, strain spt3, active compounds read low 1.02 | locus YDR502C, strain sam2, active compounds read low 0.998 | locus YEL003W, strain gim4, active compounds read low 1.01 | locus YEL037C, strain rad23, active compounds read low 1 | locus YEL061C, strain CIN8 (second series), active compounds read low 1 | locus YEL061C, strain CIN8, active compounds read low 1.01 | locus YER015W, strain faa2, active compounds read low 1.01 | locus YER016W, strain bim1, active compounds read low 0.99 | locus YER110C, active compounds read low 1.02 | locus YER111C, strain swi4, active compounds read low 0.984 | locus YER155C, strain BEM2 (second series), active compounds read low 1.01 | locus YER155C, strain BEM2, active compounds read low 1 | locus YER167W, strain BCK2, active compounds read low 1.02 | locus YFR010W, strain ubp6, active compounds read low 1.03 | locus YGL078C, strain dbp3, active compounds read low 0.989 | locus YGL086W, strain mad1, active compounds read low 1.02 | locus YGL167C, strain pmr1, active compounds read low 1 | locus YGL173C, strain kem1, active compounds read low 0.986 | locus YGL227W, strain vid30, active compounds read low 0.987 | locus YGL240W, strain doc1, active compounds read low 0.99 | locus YGL248W, strain PDE1, active compounds read low 1.01 | locus YGL253W, strain hxk2, active compounds read low 0.993 | locus YGR078C, strain PAC10, active compounds read low 1 | locus YGR135W, strain pre9, active compounds read low 0.987 | locus YGR229C, strain SMI1, active compounds read low 1 | locus YGR252W, strain gcn5, active compounds read low 1.05 | locus YHR013C, strain ard1, active compounds read low 0.998 | locus YHR027C, strain rpn1, active compounds read low 1 | locus YHR030C, strain SLT2, active compounds read low 1.01 | locus YHR079C, strain IRE1 (second series), active compounds read low 1 | locus YHR079C, strain IRE1, active compounds read low 1.02 | locus YHR094C, strain hxt1, active compounds read low 0.999 | locus YHR129C, strain ARP1, active compounds read low 1.01 | locus YHR142W, strain chs7, active compounds read low 0.969 | locus YHR200W, strain rpn10, active compounds read low 1.01 | locus YIL066C, strain RNR3, active compounds read low 1.01 | locus YIL073C, strain SPO22, active compounds read low 1.09 | locus YIL125W, strain kgd1, active compounds read low 0.997 | locus YIR030C, strain dcg1, active compounds read low 1 | locus YJL092W, strain hpr5, active compounds read low 0.998 | locus YJL095W, strain BCK1 (second series), active compounds read low 0.995 | locus YJL095W, strain BCK1, active compounds read low 1.02 and 1.01 | locus YJL115W, strain asf1, active compounds read low 1 | locus YJL129C, strain trk1, active compounds read low 0.987 | locus YJL134W, strain LCB3, active compounds read low 1.01 | locus YJL154C, strain vps35, active compounds read low 1.02 | locus YJL164C, strain tpk1, active compounds read low 1.01 | locus YJL166W, strain qcr8, active compounds read low 1.03 | locus YJL168C, strain set2, active compounds read low 1.01 | locus YJL187C, strain SWE1 (second series), active compounds read low 1 | locus YJL187C, strain SWE1, active compounds read low 1.01 | locus YJR043C, strain POL32, active compounds read low 1.04 | locus YJR066W, strain TOR1, active compounds read low 1.02
